Rows were chosen to be rich in hits. Some 4.8% of all compounds tested hit in one or more screens of this group.
TIM10 inh: growth inhibitors of isogenic TIM10 control yeast, primary screen, counter-screen for tim10-1 yeast inhibitor project, luminescence, uHTS; S. cerevisiae TIM10 strain growth, BacTiter-Glo luminescence, 24 h; inhibition, % at 10 µM; 330,000 compounds, 1.4% hits;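 active = inhibition of 40% or more at the single tested concentration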;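 also: wild-type TIM10 isogenic control strain grown at permissive 25 °C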
tim10-1 inh: growth inhibitors of tim10-1 mutant yeast, primary screen, luminescence, uHTS; inhibition, % at 20 µM; AID 463190, 2010; 330,000 compounds, 2.2% hits; S. cerevisiae tim10-1 ts strain growth, BacTiter-Glo, 24 h;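 active = inhibition of at least 40%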;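 also: mutant grown at 25 °C; 0% = DMSO wells with yeast and 100% = wells holding no yeast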
SKKanGAS inh: S. pyogenes SKKanGAS growth inhibitors in kanamycin, primary screen, streptokinase expression inhibitor project, SKKanGAS strain, BacTiter-Glo luminescence; inhibition, % at 7.5 µM; 300,000 compounds, 1.3% hits; 6 h; AID 1662, 2009;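 active = mean replicate score, as percent of positive control median, at least 50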;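 also: strain carries kanamycin resistance gene driven by streptokinase promoter and grows in 40 µg/ml kanamycin; loss of luminescence reflects streptokinase promoter inhibition or plain growth inhibition; 0% = median of DMSO wells and 100% = positive control at its reference dose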
PfHsp90 yeast 2: growth inhibition of PfHsp90-expressing yeast, primary screen, antimalarial PfHsp90 inhibitor project, S. cerevisiae, BacTiter-Glo luminescence, single point, set 2; BacTiter-Glo ATP, 48 h; yeast lacking PDR1 and PDR3 efflux regulators; inhibition, % at 9.4 µM; 310,000 compounds, 0.32% hits; AID 504621, 2011;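 active = every replicate shows inhibition above about 80%, whatever the replicate mean, limit read from the data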;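 also: 0% = DMSO neutral controls and 100% = 20 µM radicicol positive controls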
NALP1 yeast inh: NALP1 inflammasome inhibitors in reconstituted yeast, colorimetric, S. cerevisiae, triplicate retest | S. cerevisiae NALP1/ASC/caspase-1 growth, X-gal OD620, 72 h | inhibition, % at 10 µM | 280,000 compounds, 0.61% hits | AID 2071, 2009; in the data active = inhibition mostly above about 24%, no sharp cut-off; inactive = mostly below about 32%
tim23-1 inh: growth inhibitors of tim23-1 mutant yeast, primary screen, luminescence, uHTS; inhibition, % at 20 µM; 330,000 compounds, 1.3% hits; AID 463212, 2010; S. cerevisiae tim23-1 growth, BacTiter-Glo luminescence, 24 h;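 active = growth inhibition of the mutant yeast at or above 50%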;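 also: temperature-sensitive mutant grown at 25 °C; plate controls were DMSO-treated mutant yeast for no effect and medium wells lacking yeast for full effect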
The depositor's hits bear a star; nt = no result shown.

SMILES	TIM10 inh	tim10-1 inh	SKKanGAS inh	PfHsp90 yeast 2	NALP1 yeast inh	tim23-1 inh
CCN(CC)S(=O)(=O)c1ccc(C(=O)Nc2nnc(COC)o2)cc1	-8	11	4	-14	-31	-13
O=C(O)c1ccc(/C=N/NC(=O)c2ccc3c(c2)OCCO3)cc1	14	-2	0	2	3	20
CCOC(=O)N1CCC(N2Cc3cccc(C(=O)Nc4ccc(CC)cc4)c3C2=O)CC1	30	39	35	nt	3	29
Cc1cc(C)c2nc(NNC(=O)c3ccc(S(=O)(=O)N4CCc5ccccc5C4)cc3)sc2c1	-23	-27	78*	45	29	8
C/C(=N\NS(=O)(=O)c1ccc(Cl)cc1)c1ccc(O)cc1	3	24	-8	-3	-4	10
CC12CCC(C(=O)NC3CCCC3)(CC1=O)C2(C)C (stereo not drawn)	6	-3	-5	-1	-10	15
COC(=O)c1c(NC(=O)Cc2cccs2)sc2c1CCCC2	2	24	69*	nt	36	33
Cc1ccc(C(=O)N2CCN(Cc3ccccc3)CC2)o1	12	0	1	-25	10	-2
Cn1c2ccccc2c(=O)c2c(=O)n(Cc3ccco3)c(-c3ccc(F)cc3)nc21	18	-7	13	4	21	18
Oc1[nH]c2ccccc2c1N=Nc1nc2ccccc2s1	21	14	22	-97	11	14
O=C(CSc1nccc(=O)[nH]1)NCc1ccco1	5	-11	1	-20	43*	16
CCc1ccc(CN(C)Cc2nc(-c3cccc(Cl)c3)no2)nc1	14	25	62*	-29	11	28
COc1ccc([N+](=O)[O-])cc1N(CC(O)CN1CCCCC1)S(=O)(=O)c1ccccc1 (stereo not drawn)	11	4	nt	9	25*	-7
O=C(CSc1nc2ccccc2[nH]1)Nc1nc(-c2cccc(Br)c2)cs1	21	3	80*	4	0	31
O=C(O)c1ccccc1N/N=C/c1cc(Br)cc(Br)c1O	31	-26	58*	9	-15	29
Cc1c(Cl)c(C(F)F)nn1CC(=O)NC1C(=O)N2C(C(=O)O)=C(CSc3nnnn3C)CSC12 (stereo not drawn)	nt	nt	119*	-10	16	nt
CC(=O)C1=C(c2ccc(Br)cc2)C(=O)c2ccccc2C1=O	nt	nt	66*	102*	-2	nt
CCCCCCC(=O)N(O)C1CC(=O)N(c2ccc(Cl)cc2)C1=O (stereo not drawn)	12	24	4	110*	-6	37
COc1ccc(N2CCN(C3=CC(=O)N(c4cccc(Cl)c4)C3=O)CC2)cc1	-38	18	28	nt	24*	7
Cc1occc1-c1nnc(SCCNCCO)o1	-25	4	-1	nt	-2	-1
Cc1cc(C)c(S(=O)(=O)N2CCOC2CNC(=O)C(=O)NCc2ccco2)c(C)c1 (stereo not drawn)	5	11	-4	-9	25	7
Cc1cccc(NC(=O)c2sc(Cl)nc2-c2ccccc2)c1	7	25	67*	-14	15	31
Cc1cccc(C(=O)OCC(=O)Nc2nnc(-c3ccccc3)o2)c1O	-14	0	98*	nt	nt	9
CC1CCN(Cc2c(C(=O)N/N=C/c3ccc(C(F)(F)F)cc3)nnn2-c2nonc2N)CC1	14	19	16	20	10	18
N#C/C(=C\c1ccc(C#N)cc1)C(=O)c1ccccc1	nt	nt	-2	-17	13	nt
SMILES	TIM10 inh	tim10-1 inh	SKKanGAS inh	PfHsp90 yeast 2	NALP1 yeast inh	tim23-1 inh
Nc1ccc2c(c1)C(=NO)c1cc([N+](=O)[O-])ccc1-2	nt	nt	nt	-115	nt	nt
Cc1ccc(C(=O)OCc2nnc(-c3ccccc3)o2)s1	15	29	16	nt	nt	32
COc1ccc2nc(N3C(=O)CNC3=S)sc2c1	13	2	65*	12	nt	47
CC(=O)OCC1=C(C(=O)O)N2C(=O)C(NC(=O)c3ccc(COc4cccc(Cl)c4Cl)o3)C2SC1 (stereo not drawn)	9	13	72*	-10	-11	16
NC(N)=N/N=C/c1ccc(OS(=O)(=O)c2ccccc2)cc1	-4	4	-2	1	2	-34
COc1cc(/C=C2/SC(=NCc3ccccc3)N(Cc3ccccc3)C2=O)ccc1O	4	5	85*	-24	-7	-3
O=C(CSCc1ccccc1F)NCc1ccccc1	18	11	0	-49	-26	27
O=C(CNC(=O)c1ccco1)NCc1nc2ccccc2[nH]1	3	1	51*	-24	15	3
COc1ccc(/C=C(\NC(=O)c2cccs2)C(=O)Nc2ccccc2C)cc1OC	14	6	5	-24	24	12
CC(O)CNc1nc2c(c(=O)n(C)c(=O)n2C)n1Cc1cccc(Br)c1 (stereo not drawn)	1	-7	1	nt	13	10
COc1cc(/C=N/NC(=O)c2cc(-c3cccn3C)n[nH]2)cc(OC)c1OC	-9	3	63*	nt	-1	9
CCCCN(CCCC)S(=O)(=O)c1ccc(C(=O)Nc2nnc(COC)o2)cc1	4	21	92*	-13	-1	20
O=C(O)C/C(=C\c1cccc(NC(=O)c2ccccc2Cl)c1)c1nc2ccccc2s1	-14	1	10	-58	nt	-1
O=C(Nc1ccc(C(F)(F)F)cc1)c1ccc(NC(=O)C2CCCO2)cc1 (stereo not drawn)	-13	8	2	13	30	-17
COc1ccc(/C(N)=N/OC(=O)c2ccc(OC)c([N+](=O)[O-])c2)cc1OC	10	37	-2	11	-6	11
Cc1[nH]n(-c2ccccc2)c(=O)c1/C=N/NC(=O)c1cccc(F)c1	19	-7	68*	-35	12	10
COc1c(N2CCN(C(=S)Nc3ccc(F)cc3)C(C)C2)c(F)cc2c(=O)c(C(=O)O)cn(C3CC3)c12 (stereo not drawn)	11	12	115*	-8	-1	5
CC[C@H]1OC(=O)[C@H](C)[C@@H](O[C@H]2C[C@@](C)(OC)[C@@H](O)[C@H](C)O2)[C@H](C)[C@@H](O[C@@H]2O[C@H](C)C[C@H](N(C)C)[C@H]2O)[C@](C)(O)C[C@@H](C)CN(C)[C@H](C)[C@@H](O)[C@]1(C)O	5	6	110*	-19	nt	-15
Nc1cccc(C#Cc2ccc3c(=O)c4ccccc4oc3c2)c1	-5	-5	nt	-42	nt	-5
Cc1ccn2c(Nc3ccccc3C)c(-c3ccccn3)nc2c1	39	4	96*	-6	-6	46
COc1ccc(N2CC(C(=O)OCC(=O)c3ccc(C)cc3)CC2=O)cc1 (stereo not drawn)	11	28	-2	16	27*	12
CNc1c([N+](=O)[O-])cnn1-c1ccc(F)cc1	-11	-5	0	-1	-3	-2

Screening results deposited in PubChem by several laboratories.
